According to PubChem BioAssay AID1063 (University of Pittsburgh Molecular Library Screening Center, 2008):
The whole screen tested about 200,000 compounds, of which about 18,000 (9%) were called active. The entries come from a sample that favours actives as a whole. Values without a mark were called inactive. Cut-off read from the data, not from the text of the source: active = inhibition above about 50%; inactive = the rest.

Assay: antileishmanial activity against promastigotes – primary screen (AID 1063);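 note: promastigotes grown with compound for 44 hours at 28 °C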
Settings: Leishmania major promastigotes, resazurin fluorescence viability; at 10 µM; hits give high values

Structure (SMILES) | inhibition
CCN(CC)N=Nc1cccc(NC(C)=O)c1 | -3.03%
CCC(C)NC(=O)CN(C1CCCCC1)S(C)(=O)=O (stereo not drawn) | 1.28%
Cc1ccc(NC(=O)CSc2nnc(CNC(=O)c3ccccc3F)o2)cc1 | -3.87%
NS(=O)(=O)c1ccc(Nc2nc(-c3ccccc3)cs2)cc1 | 81.2% (active)
CC(=O)Cn1ncc(N2CCOCC2)c(Br)c1=O | 5.25%
COc1ccc(NC(=S)SC)cc1OC | 80.4% (active)
CC1CN(/C=C/C(=O)C(F)(F)F)CC(C)O1 (stereo not drawn) | -1.49%
Cc1ccnc(N2CCCC(C(=O)Nc3cc(F)ccc3C)C2)n1 (stereo not drawn) | -1.61%
Cc1nn(-c2ccccc2)c(-n2cccc2)c1C(=O)O | -0.36%
O=C(/C=C/c1cccs1)c1cc(Cl)ccc1OC(=O)N1CCOCC1 | 100% (active)
CCc1nnc(NC(=O)C2CC(=O)N(c3ccc4c(c3)OCCO4)C2)s1 (stereo not drawn) | -9.31%
CC(=O)c1cccc(CN2CCC(CO)(Cc3ccccc3)CC2)c1 | 14%
CCOC(=O)c1[nH]ncc1CN1CCCC(C(=O)c2ccc(OC)cc2C)C1 (stereo not drawn) | 1.77%
O=C(Cc1cccs1)Nc1nnc(C2CC2)s1 | -7.6%
COCCNC(=O)c1ccc(-n2c(SCc3cccnc3)nc3ccccc3c2=O)cc1 | -2.65%
O=C(NCCCn1ccnc1)c1cc(-c2ccccc2)on1 | 2.53%
CSc1ccc(C(=O)C2CCCN(C(=O)c3ccc(C)nc3)C2)cc1 (stereo not drawn) | -4.42%
O=C(O)CCC(=O)N(Cc1ccco1)c1nc(-c2ccccc2)cs1 | -11.4%
CCC1(CC)NC(=O)N(CC(=O)OCC(=O)NC(=O)c2ccccc2)C1=O | 10.3%
CCc1nccn1S(=O)(=O)c1cccc([N+](=O)[O-])c1 | 33.6%
Cn1c(=N)n(CC(O)c2cccs2)c2ccccc21 (stereo not drawn) | 1.42%
COC(=O)c1cccc(N(C(=O)c2ccco2)C(C(=O)NC2CCCC2)c2ccco2)c1 (stereo not drawn) | 51.8% (active)
O=C(Nc1ccncc1)c1cc(-c2ccccn2)nc2ccc(Br)cc12 | 2.98%
CCOc1ccc(NC(=S)N2CCCCCC2)cc1 | 3.65%
O=C(CCC1CCCN(C(=O)Cc2ccc(F)cc2)C1)N1CCN(c2ccccn2)CC1 (stereo not drawn) | 0.87%

Structure (SMILES) | inhibition
COc1cccc(C(O)Cc2nc3ccccc3n2C)c1OC (stereo not drawn) | 9.44%
CC(=O)NC(Cc1ccc(F)cc1)C(=O)O (stereo not drawn) | 83.9% (active)
COc1ccccc1CNC(=O)c1ccc(SC)cc1OC | 66.9% (active)
CCc1ccccc1NC(=O)Cc1cn(C)c2ccccc12 | 1.32%
CCOC(=O)CSc1nc(C)cc2c1C(=O)OC2 | 3.71%
C/C(=N\NC(=S)NCc1ccccc1)c1ccc(Cl)cc1 | 1.34%
O=c1[nH]c(CN2CCOCC2)nc2cc(Cl)ccc12 | -9.96%
CN(CC(=O)NCCc1ccccn1)S(=O)(=O)c1ccc(Cl)cc1 | 6.18%
CC(=O)C1C(c2ccc(Cl)cc2)c2c(n[nH]c2C)CC1(C)O (stereo not drawn) | -0.37%
CCOc1c(CNCc2ccc(C(=O)O)cc2)cccc1OC | -5.92%
COc1ccc(/C=C2/SC(=O)N(CCCCCC(=O)Nc3ccccc3C(=O)O)C2=S)cc1 | -8.92%
Cc1nc([N+](=O)[O-])c(NCCCO)n1Cc1ccccc1 | 10.7%
COC(=O)/C(=C1\Oc2ccc(C(C)(C)C)cc2S1)C(F)(F)F | -4.31%
CCN1CCN(C(C(=O)NC2CCCC2)c2cc3c(cc2[N+](=O)[O-])OCO3)CC1 (stereo not drawn) | -2.85%
Cc1cc(C)cc(C(=O)N(CCc2ccccc2)C2=CC3CCC(C2)N3C)c1 (stereo not drawn) | 3.61%
CCCCCCCCc1c(O)nc(-n2[nH]c(C)c(CCO)c2=O)[nH]c1=O | -4.27%
CC(C)Oc1ccc(Cc2n[nH]c(=S)n2Cc2ccccc2)cc1Cl | 4.91%
COc1cccc2c(N/N=C/c3ccco3)cc(C)nc12 | 2.22%
O=C(CN1C(=O)C2C3CCC(C3)C2C1=O)Oc1ccc2ccccc2c1 (stereo not drawn) | 7.23%
COc1ccc(OC)c(S(=O)(=O)Nc2cccc(-c3ccc4nncn4n3)c2)c1 | -2.67%
CCOc1ccccc1C1CC(c2ccccc2)Nc2nc(N)nn21 (stereo not drawn) | -1.13%
Cc1ccc(C(=O)NC(=S)NCCN2CCOCC2)cc1 | 65.4% (active)
Cc1ccc(Cn2c(NC(=O)c3ccco3)nc3ccccc32)cc1 | 9.07%
CCOC(=O)c1sc(/N=C/C2=C(O)CC(C)(C)CC2=O)c(C(=O)OCC)c1C | -3.8%
Cc1cc(N/N=C/c2ccccc2F)c2ccccc2n1 | 12.3%

Structure (SMILES) | inhibition
CN1CCN(CC(O)COCc2ccc3c(c2)OCO3)CC1 (stereo not drawn) | -2.38%
O=C(/C=C/c1cn(-c2ccccc2)nc1-c1ccc2c(c1)OCCO2)NCCCN1CCOCC1 | 41.1%
COc1cccc(/C=C/C(=O)Nc2ccc3c(c2)OCCO3)c1 | 13.7%
CCc1ccc(-n2c(=S)sc3c(=O)n(-c4ccccc4OC)c(=S)[nH]c32)cc1 | -0.77%
COc1ccc(/C=N/NC(=O)c2cccc(C(F)(F)F)c2)cc1 | 12%
Cc1cc(C)c2c3c(sc2n1)C(c1ccccc1)C(C#N)=C(N)O3 (stereo not drawn) | 100% (active)
CCCCNC(=O)N1CCN(S(C)(=O)=O)CC1 | -0.76%
c1ccc2sc(NN=C3CCCC3)nc2c1 | 57% (active)
CCOC(=O)c1cnc(Nc2nc3ccccc3o2)nc1CSC(=S)N1CCCCC1 | 56.7% (active)
COc1ccc(NC(=S)NCC2CCN(c3ccc(OC)cc3)C2)cc1 (stereo not drawn) | 74.9% (active)
CCCCNC(=O)CCn1c(=S)[nH]c2cc3c(cc2c1=O)OCO3 | -1.74%
O=C(/C=C/Sc1ncn[nH]1)c1ccc(Cl)cc1 | 100% (active)
CCN(CC)C(=O)CS(=O)CC(=O)Nc1cc(OCCOC)c(Cl)cc1Cl (stereo not drawn) | 1.34%
COc1cc(C=O)c(Br)cc1OCC(=O)NCc1ccccc1 | 4.2%
CN(C)CCCNC(=O)/C=C/c1ccc(OCc2c(F)cccc2Cl)cc1 | 89.1% (active)
CCOc1ccc(NC(=O)CN2CCN(CC(=O)Nc3ccc(OC)cc3)CC2)cc1 | 39.6%
Cn1c(=O)[nH]c(=O)c2c1nc(N(CCO)Cc1ccccc1)n2Cc1ccccc1Cl | 23.7%
CC(C)(C)n1nnnc1C(c1cccs1)N(Cc1cccnc1)CC1CCCO1 (stereo not drawn) | 18.7%
COc1ccc(C(=O)Nc2ncc3c(n2)-c2ccccc2CC3)cc1 | 33.3%
O=C(Nc1cccc(Cl)c1)c1cc([N+](=O)[O-])ccc1N1CCN(CCO)CC1 | 0.91%
O=C(COC(=O)c1cnccn1)Nc1cccc2ccccc12 | -4.62%
Cc1[nH]c2ccccc2c1C(=O)CSCC(=O)O | 13.6%
CC(=O)c1sc(NC(=O)CCCOc2ccccc2C)nc1C | -7.25%
CC(O)c1nc2ccccc2n1Cc1ccc([N+](=O)[O-])cc1 (stereo not drawn) | -2.56%
O=C(Nc1ccccc1F)c1ccc(Cn2cc(Br)cn2)cc1 | -6.11%

Structure (SMILES) | inhibition
COc1ccccc1C(=O)CSc1cccc[n+]1[O-] | -7.87%
NS(=O)(=O)c1ccc(CNC(=O)c2ccc(Cl)cc2[N+](=O)[O-])cc1 | 52.1% (active)
Cc1ccc(C(=O)NCC(=O)O)s1 | -10.9%
CCCCNC(=O)Nc1c(C)cc(SC#N)cc1C | -2.51%
Cc1ccc(-n2[nH]c(C)c(/C=N/NC(=O)c3cccc([N+](=O)[O-])c3)c2=O)cc1C | 96.9% (active)
CSCCC(=O)N1CCCC(CNC(=O)c2ccccc2Cl)C1 (stereo not drawn) | -3.88%
NS(=O)(=O)c1ccc(NC(=S)NC(=O)c2cccnc2)cc1 | -2.35%
OCCC1CN(Cc2cccc(OC3CCCC3)c2)CCN1Cc1ccsc1 (stereo not drawn) | 80.5% (active)
O=C(O)c1cccc(NC(=O)c2cc(-c3cccc(Cl)c3)nc3ccccc23)c1 | -4.68%
CC1=CC=CC2=N/C(=N\S(=O)(=O)c3ccc(F)cc3F)c3ccccc3CN12 | 2.41%
Cc1ccc(NC(=O)c2oc3ccccc3c2C)c([N+](=O)[O-])c1 | -2.37%
COc1ccc(CCNC(=O)CSc2nc3[nH]ncc3c(=O)n2-c2cccc(C(F)(F)F)c2)cc1OC | -7.3%
S=C(Nc1ccc2c(c1)OCO2)N1CCCC1 | -4.06%
c1ccc2c(c1)CSc1sccc1C2=C1CCNCC1 | 58.3% (active)
CCOC(=O)C1=C(CN2CCc3ccccc32)NC(=O)NC1c1cc(C)ccc1C (stereo not drawn) | 11.4%
CCn1c(SCC(=O)N(C)C2CCS(=O)(=O)C2)nnc1-c1cccs1 (stereo not drawn) | -1.56%
COc1ccc(C)cc1NC(=O)c1ccc(-c2ccc(C(C)=O)cc2)o1 | -4.3%
Cc1nn2cc(-c3ccc(Cl)cc3)cnc2c1Br | -2.01%
CCC(C)NC(=O)c1ccc(N2CCC3(CC2)OCCO3)c([N+](=O)[O-])c1 (stereo not drawn) | -0.6%
CCOC(=O)N1CCN(C(=O)C2CCN(Cc3ccc(OC)cc3OC)CC2)CC1 | 53.4% (active)
Cc1ccc2[nH]c(=O)c(CN(CC3COCCO3)C(=O)Nc3ccccc3C)cc2c1 (stereo not drawn) | 4%
CS(=O)(=O)N(CC(=O)N1CCN(Cc2ccc3c(c2)OCO3)CC1)c1ccc2c(c1)OCO2 | -5.11%
CCn1nc(C)c(CN2CCN(Cc3ccc(OC)c(C)c3C)C(CCO)C2)c1C (stereo not drawn) | 5.83%
